Assay results from publication PMC7862700, “An all-to-all approach to the identification of sequence-specific readers for epigenetic DNA modifications on cytosine”.

Legend:
Assay in all cases: DAPPL (digital affinity profiling via proximity ligation, sequencing); 10 mM Tris-HCl pH 7.5, 50 mM NaCl, 1 mM DTT, 4% glycerol, room temperature, 30 min; GST-TFs on glutathione beads, 16-mer random dsDNA library, 0.1% formaldehyde crosslink after washing; high values mean tight binding
Conditions in all cases: protein: recombinant; tags: N-terminal GST; dsDNA, one strand shown
FLI1 = molecular target: T1, FLI1 (Homo sapiens, UniProt Q01543 1-452)
T1 sequence: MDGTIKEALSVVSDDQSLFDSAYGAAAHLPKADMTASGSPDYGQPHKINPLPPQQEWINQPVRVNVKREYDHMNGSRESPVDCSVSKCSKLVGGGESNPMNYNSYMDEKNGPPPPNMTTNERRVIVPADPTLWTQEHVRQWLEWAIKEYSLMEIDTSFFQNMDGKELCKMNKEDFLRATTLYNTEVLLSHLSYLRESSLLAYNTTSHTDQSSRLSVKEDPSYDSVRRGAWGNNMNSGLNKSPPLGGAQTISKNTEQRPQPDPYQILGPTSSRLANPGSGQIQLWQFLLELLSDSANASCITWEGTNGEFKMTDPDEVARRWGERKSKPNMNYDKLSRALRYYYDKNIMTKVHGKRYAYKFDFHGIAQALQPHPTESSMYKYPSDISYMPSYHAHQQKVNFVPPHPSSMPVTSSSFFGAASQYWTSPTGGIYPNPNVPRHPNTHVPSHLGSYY
In short: (§1)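 Human transcription factors carrying a GST fusion were produced in yeast, bound to glutathione beads, tagged with DNA barcodes and pooled together with a tag-only sample. Each pool was held with 200 nmole of a random double-stranded 16-mer DNA library in Tris/NaCl/DTT/glycerol buffer for 30 min at room temperature, then washed, crosslinked in 0.1% formaldehyde, proximity-ligated with BsaI/T4 ligase (1 h, 37 °C), PCR-amplified and sequenced on an Illumina NextSeq500. Binding signal is the read frequency of each hexamer for a given factor divided by its frequency in the tag-only sample.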

ELK1 = molecular target: T2, ELK1 (Homo sapiens, UniProt P19419 1-428)
T2 sequence: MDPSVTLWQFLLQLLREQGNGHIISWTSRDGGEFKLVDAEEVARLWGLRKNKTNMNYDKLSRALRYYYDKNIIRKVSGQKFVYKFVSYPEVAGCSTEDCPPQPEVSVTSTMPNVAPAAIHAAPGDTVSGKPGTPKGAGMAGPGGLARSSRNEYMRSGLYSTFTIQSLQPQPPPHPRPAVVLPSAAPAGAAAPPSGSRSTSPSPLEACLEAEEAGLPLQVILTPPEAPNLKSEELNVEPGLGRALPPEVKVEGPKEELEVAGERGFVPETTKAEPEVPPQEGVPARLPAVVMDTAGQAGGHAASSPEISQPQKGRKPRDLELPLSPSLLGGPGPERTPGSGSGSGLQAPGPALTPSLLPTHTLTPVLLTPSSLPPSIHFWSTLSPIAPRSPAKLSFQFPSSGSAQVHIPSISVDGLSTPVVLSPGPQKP
In short: as §1

GABPA = molecular target: T3, GABPA (Homo sapiens, UniProt Q06546 1-454)
T3 sequence: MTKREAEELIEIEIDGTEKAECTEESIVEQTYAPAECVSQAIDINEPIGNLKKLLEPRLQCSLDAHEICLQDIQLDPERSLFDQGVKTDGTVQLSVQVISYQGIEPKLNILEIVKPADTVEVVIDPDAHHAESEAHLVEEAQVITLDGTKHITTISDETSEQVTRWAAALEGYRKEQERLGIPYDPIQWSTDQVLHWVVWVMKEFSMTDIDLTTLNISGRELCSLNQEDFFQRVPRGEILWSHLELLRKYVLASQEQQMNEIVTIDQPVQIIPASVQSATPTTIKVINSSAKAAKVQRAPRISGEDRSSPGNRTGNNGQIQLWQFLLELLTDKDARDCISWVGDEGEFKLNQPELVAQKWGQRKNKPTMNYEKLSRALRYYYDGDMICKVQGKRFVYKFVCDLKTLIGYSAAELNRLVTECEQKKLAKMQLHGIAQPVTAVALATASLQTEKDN
In short: as §1

ERG = molecular target: T4, ERG (Homo sapiens, UniProt P11308 1-479)
T4 sequence: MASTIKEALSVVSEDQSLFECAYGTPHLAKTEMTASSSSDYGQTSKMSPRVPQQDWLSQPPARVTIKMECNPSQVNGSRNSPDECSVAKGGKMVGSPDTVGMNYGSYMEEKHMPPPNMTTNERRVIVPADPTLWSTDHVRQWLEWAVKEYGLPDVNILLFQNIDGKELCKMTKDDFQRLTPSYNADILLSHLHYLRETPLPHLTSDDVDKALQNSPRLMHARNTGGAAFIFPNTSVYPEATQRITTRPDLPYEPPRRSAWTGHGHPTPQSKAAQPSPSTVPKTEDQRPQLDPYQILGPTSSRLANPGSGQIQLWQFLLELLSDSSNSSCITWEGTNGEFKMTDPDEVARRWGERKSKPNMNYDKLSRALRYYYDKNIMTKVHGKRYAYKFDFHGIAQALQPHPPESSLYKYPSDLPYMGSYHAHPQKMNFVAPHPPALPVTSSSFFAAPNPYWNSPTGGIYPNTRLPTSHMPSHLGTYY
In short: as §1

ELF1 = ELF1 (Homo sapiens, UniProt P32519 1-619)
Sequence of ELF1 (P32519 whole entry): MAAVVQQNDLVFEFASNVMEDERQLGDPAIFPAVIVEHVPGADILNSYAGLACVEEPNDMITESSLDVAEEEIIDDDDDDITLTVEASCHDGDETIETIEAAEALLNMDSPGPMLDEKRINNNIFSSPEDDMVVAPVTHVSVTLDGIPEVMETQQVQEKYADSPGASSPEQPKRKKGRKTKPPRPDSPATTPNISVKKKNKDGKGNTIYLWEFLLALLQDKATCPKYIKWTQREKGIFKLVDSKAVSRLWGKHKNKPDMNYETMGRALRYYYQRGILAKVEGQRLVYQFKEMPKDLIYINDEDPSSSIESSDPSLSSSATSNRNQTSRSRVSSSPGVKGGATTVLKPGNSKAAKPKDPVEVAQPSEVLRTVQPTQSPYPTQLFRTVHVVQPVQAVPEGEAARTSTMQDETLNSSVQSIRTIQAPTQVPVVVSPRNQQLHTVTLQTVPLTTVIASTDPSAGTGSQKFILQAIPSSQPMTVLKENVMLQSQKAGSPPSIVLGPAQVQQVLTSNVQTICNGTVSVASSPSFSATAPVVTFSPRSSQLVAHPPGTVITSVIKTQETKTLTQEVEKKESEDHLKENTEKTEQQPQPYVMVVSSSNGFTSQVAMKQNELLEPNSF
In short: as §1

EHF = molecular target: T5, EHF (Homo sapiens, UniProt Q9NZC4 1-300)
T5 sequence: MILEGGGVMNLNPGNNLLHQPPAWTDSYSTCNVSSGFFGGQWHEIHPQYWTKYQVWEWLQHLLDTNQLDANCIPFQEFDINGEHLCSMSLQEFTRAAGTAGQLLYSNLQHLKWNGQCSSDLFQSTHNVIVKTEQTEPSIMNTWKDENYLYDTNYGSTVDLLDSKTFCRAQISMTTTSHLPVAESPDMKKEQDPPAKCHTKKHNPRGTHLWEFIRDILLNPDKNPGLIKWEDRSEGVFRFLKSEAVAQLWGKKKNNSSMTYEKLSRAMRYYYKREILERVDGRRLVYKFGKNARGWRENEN
In short: as §1

SPI1 = SPI1 (Homo sapiens, UniProt P17947 1-270)
In short: as §1

SPIB = SPIB (Homo sapiens, UniProt Q01892 1-262)
Sequence of SPIB (Q01892 whole entry): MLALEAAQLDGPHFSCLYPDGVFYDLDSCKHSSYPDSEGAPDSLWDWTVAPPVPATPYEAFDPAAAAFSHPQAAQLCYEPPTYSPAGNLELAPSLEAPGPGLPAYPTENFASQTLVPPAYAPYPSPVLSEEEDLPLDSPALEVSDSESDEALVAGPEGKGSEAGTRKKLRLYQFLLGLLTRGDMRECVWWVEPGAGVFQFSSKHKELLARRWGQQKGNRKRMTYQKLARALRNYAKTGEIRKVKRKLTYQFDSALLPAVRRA
In short: as §1

ELK3 = molecular target: T6, ELK3 (Homo sapiens, UniProt P41970 1-407)
T6 sequence: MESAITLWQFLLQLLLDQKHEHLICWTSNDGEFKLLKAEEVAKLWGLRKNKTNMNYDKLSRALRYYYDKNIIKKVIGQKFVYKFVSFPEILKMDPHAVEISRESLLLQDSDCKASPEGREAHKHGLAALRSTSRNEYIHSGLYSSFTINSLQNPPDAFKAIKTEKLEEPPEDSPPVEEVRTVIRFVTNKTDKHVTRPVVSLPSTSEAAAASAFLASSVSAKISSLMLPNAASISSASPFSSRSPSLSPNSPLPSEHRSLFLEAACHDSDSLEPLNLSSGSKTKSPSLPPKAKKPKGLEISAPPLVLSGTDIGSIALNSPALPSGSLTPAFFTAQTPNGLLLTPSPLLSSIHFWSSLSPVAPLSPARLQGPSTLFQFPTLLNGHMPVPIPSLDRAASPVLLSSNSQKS
In short: as §1

FEV = molecular target: T7, FEV (Homo sapiens, UniProt Q99581 1-238)
T7 sequence: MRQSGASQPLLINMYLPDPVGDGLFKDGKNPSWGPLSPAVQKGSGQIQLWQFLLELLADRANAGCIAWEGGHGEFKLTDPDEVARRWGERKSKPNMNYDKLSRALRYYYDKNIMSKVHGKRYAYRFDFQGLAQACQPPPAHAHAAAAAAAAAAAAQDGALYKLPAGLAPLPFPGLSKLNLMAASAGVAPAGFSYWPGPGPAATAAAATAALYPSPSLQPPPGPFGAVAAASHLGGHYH
In short: as §1

ETV5 = ETV5 (Homo sapiens, UniProt P41161 1-510)
Sequence of ETV5 (P41161 whole entry): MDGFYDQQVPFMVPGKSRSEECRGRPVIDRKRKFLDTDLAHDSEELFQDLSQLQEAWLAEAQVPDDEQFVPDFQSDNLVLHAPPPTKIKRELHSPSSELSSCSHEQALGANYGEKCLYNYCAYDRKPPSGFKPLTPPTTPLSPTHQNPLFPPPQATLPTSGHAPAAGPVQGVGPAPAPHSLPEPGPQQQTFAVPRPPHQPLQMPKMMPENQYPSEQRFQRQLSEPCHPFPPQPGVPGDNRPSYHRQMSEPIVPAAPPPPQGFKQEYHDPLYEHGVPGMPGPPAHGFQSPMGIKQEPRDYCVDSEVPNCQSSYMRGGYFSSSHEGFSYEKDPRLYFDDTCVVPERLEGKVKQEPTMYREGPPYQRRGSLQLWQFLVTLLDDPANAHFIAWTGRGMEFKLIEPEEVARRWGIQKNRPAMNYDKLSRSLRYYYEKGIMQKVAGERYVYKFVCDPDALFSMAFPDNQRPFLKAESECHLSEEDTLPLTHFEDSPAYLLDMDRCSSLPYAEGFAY
In short: as §1

ELF4 = ELF4 (Homo sapiens, UniProt Q99607 1-663)
Sequence of ELF4 (Q99607 whole entry): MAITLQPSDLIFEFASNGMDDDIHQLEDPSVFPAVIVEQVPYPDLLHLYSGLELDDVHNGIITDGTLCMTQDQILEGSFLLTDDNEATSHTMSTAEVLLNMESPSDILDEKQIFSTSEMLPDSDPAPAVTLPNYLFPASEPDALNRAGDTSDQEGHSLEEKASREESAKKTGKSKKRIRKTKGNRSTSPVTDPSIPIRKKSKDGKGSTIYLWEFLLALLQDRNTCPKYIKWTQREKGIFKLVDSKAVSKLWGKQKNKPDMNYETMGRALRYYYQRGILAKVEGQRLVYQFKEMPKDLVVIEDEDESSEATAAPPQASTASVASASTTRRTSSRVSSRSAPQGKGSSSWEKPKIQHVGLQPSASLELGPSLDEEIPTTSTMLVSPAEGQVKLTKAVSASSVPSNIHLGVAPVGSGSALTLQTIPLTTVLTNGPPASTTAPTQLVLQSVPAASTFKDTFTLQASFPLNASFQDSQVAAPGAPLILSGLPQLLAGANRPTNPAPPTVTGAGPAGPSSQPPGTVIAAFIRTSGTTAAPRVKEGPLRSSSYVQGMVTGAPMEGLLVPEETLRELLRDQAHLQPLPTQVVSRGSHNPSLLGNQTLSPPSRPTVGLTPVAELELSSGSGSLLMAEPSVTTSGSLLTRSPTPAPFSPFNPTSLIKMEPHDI
In short: as §1

ETV1 = ETV1 (Homo sapiens, UniProt P50549 1-477)
Sequence of ETV1 (P50549 whole entry): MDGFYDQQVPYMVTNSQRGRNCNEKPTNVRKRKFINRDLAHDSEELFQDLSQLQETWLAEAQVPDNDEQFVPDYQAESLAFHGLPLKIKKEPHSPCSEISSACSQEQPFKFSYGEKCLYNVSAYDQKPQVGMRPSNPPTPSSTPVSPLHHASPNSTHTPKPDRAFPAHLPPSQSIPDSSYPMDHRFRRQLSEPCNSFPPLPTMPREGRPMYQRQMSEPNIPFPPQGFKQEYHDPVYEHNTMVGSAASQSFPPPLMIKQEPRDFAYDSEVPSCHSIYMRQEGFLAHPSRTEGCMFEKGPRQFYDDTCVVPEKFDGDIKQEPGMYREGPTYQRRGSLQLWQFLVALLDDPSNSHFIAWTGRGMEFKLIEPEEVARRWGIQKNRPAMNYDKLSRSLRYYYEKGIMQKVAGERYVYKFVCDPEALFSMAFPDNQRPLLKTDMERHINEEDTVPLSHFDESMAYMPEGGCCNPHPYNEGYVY
In short: as §1

ERF = molecular target: T8, ERF (Homo sapiens, UniProt P50548 1-548)
T8 sequence: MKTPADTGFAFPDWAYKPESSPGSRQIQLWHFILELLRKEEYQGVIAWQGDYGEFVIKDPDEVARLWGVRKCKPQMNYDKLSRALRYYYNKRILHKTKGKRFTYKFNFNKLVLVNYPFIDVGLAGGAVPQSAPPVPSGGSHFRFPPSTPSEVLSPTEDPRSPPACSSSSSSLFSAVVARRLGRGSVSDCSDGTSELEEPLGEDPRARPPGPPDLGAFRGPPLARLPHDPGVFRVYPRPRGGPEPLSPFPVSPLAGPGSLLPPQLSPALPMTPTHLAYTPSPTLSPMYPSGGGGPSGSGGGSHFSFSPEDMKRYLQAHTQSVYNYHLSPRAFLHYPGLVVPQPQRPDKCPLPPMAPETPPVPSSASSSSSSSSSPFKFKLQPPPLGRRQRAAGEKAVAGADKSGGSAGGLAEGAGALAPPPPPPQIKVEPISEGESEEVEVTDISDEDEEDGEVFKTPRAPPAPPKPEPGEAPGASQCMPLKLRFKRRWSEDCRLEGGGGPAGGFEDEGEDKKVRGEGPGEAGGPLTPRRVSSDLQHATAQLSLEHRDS
In short: as §1

ETV3L = molecular target: T9, ETV3L (Homo sapiens, UniProt Q6ZN32 1-361)
T9 sequence: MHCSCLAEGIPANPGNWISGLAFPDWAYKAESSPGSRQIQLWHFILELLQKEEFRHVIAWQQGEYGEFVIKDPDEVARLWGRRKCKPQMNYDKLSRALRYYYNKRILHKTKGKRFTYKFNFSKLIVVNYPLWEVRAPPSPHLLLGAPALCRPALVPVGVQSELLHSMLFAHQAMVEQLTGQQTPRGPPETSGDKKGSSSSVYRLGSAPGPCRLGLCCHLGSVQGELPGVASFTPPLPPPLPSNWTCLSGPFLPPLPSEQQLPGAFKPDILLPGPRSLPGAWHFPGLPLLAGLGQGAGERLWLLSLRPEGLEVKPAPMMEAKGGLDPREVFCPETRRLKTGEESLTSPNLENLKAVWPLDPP
In short: as §1

ETS2 = molecular target: T10, ETS2 (Homo sapiens, UniProt P15036 1-469)
T10 sequence: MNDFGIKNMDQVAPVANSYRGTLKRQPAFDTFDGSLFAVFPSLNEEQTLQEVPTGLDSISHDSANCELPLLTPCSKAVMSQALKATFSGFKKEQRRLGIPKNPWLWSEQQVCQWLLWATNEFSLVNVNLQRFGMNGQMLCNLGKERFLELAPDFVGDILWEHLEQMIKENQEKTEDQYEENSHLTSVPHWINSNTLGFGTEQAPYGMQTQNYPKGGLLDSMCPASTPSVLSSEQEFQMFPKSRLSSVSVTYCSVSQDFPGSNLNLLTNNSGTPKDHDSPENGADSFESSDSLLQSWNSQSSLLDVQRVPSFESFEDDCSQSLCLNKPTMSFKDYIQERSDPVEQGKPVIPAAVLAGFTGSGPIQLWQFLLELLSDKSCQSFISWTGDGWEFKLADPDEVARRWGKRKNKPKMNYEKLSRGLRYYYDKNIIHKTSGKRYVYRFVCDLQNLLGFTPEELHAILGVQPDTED
In short: as §1

SPDEF = molecular target: T11, SPDEF (Homo sapiens, UniProt O95238 1-335)
T11 sequence: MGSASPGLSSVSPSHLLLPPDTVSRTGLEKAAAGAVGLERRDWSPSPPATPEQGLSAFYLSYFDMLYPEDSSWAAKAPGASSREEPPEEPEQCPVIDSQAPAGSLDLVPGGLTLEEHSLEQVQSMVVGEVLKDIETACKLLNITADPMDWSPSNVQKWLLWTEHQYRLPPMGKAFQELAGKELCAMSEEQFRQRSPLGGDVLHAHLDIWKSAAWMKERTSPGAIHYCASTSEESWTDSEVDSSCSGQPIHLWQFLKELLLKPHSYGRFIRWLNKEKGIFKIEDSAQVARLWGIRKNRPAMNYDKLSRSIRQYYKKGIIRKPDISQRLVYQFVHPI
In short: as §1

ETV3 = molecular target: T12, ETV3 (Homo sapiens, UniProt P41162-2 1-143)
T12 sequence: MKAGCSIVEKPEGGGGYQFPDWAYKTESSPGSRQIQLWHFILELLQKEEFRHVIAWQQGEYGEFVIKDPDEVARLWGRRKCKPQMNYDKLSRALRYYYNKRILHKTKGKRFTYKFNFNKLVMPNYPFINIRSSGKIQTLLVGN
In short: as §1

ETV6 = ETV6 (Homo sapiens, UniProt P41212 1-452)
Sequence of ETV6 (P41212 whole entry): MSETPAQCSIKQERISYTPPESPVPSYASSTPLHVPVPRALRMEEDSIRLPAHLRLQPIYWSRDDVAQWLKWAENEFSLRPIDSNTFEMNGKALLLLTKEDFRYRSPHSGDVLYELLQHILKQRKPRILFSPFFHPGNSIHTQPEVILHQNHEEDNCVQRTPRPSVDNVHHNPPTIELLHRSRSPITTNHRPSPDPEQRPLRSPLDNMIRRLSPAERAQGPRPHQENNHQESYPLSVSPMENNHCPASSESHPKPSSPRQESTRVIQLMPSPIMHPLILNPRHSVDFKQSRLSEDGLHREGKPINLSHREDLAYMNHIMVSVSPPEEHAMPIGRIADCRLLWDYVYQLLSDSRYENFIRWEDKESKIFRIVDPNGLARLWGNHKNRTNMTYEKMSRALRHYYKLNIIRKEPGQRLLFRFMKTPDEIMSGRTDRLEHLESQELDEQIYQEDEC
In short: as §1

For TGTAAC, the binding signal (FLI1) was 1.29 fold enrichment (6-mer frequency, TF over GST control), the binding signal (ELK1) was 1.21 fold enrichment (6-mer frequency, TF over GST control) and the binding signal (GABPA) was 1.09 fold enrichment (6-mer frequency, TF over GST control). For the same sequence, the binding signal (ERG) was 1.18 fold enrichment (6-mer frequency, TF over GST control), the binding signal (ELF1) was 1.28 fold enrichment (6-mer frequency, TF over GST control) and the binding signal (EHF) was 1.36 fold enrichment (6-mer frequency, TF over GST control). The binding signal (SPI1) was 1.36 fold enrichment (6-mer frequency, TF over GST control), the binding signal (SPIB) was 1.16 fold enrichment (6-mer frequency, TF over GST control) and the binding signal (ELK3) was 1.2 fold enrichment (6-mer frequency, TF over GST control). For the same sequence, the binding signal (FEV) was 1.23 fold enrichment (6-mer frequency, TF over GST control), the binding signal (ETV5) was 1.24 fold enrichment (6-mer frequency, TF over GST control) and the binding signal (ELF4) was 1.2 fold enrichment (6-mer frequency, TF over GST control). The binding signal (ETV1) was 1.28 fold enrichment (6-mer frequency, TF over GST control), the binding signal (ERF) was 1.23 fold enrichment (6-mer frequency, TF over GST control) and the binding signal (ETV3L) was 1.15 fold enrichment (6-mer frequency, TF over GST control). For the same sequence, the binding signal (ETS2) was 1.32 fold enrichment (6-mer frequency, TF over GST control), the binding signal (SPDEF) was 1.23 fold enrichment (6-mer frequency, TF over GST control) and the binding signal (ETV3) was 1.24 fold enrichment (6-mer frequency, TF over GST control). For the same sequence, the binding signal (ETV6) was 1.2 fold enrichment (6-mer frequency, TF over GST control).
